Reference: PubChem BioAssay AID1159580 (chemical genetic matrix, 2015)
Screen size: about 5,500 compounds; about 2,000 (36%) were called active. Not shown: some 18% with an inconclusive outcome. This is one part of the list. Values without a mark were called inactive. Cut-off read from the data, not from the text of the source: active = normalized growth mostly below about 0.91 (no sharp cut-off); inconclusive = no clear call, values can overlap the other calls; inactive = mostly above about 0.92.

Assay: chemical genetic growth profiling, strain panel (AID 1159580);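 note: tested at 20 µM; growth read once vehicle control cultures reached saturation at 30 °C; 1 = growth at the plate median or of vehicle wells; lower values mean less growth of the strain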
Conditions: S. cerevisiae deletion strains, growth OD

SMILES: CC(=O)Oc1ccc(O)cc1
- normalized growth (locus YAL013W, strain DEP1, stronger effect = lower value): 0.942
- normalized growth (locus YAL021C, strain ccr4, stronger effect = lower value): 1.03
- normalized growth (locus YAL026C, strain drs2, stronger effect = lower value): 0.953
- normalized growth (locus YAL030W, strain snc1, stronger effect = lower value): 0.994
- normalized growth (locus YBL061C, strain skt5, stronger effect = lower value): 0.977
- normalized growth (locus YBR009C, strain hhf1, stronger effect = lower value): 0.963
- normalized growth (locus YBR021W, strain FUR4, stronger effect = lower value): 0.796 (active)
- normalized growth (locus YBR023C, strain chs3, stronger effect = lower value): 0.982
- normalized growth (locus YBR171W, strain sec66, stronger effect = lower value): 0.974
- normalized growth (locus YBR229C, strain ROT2, stronger effect = lower value): 1.02
- normalized growth (locus YBR231C, strain swc5, stronger effect = lower value): 0.971
- normalized growth (locus YBR279W, strain paf1, stronger effect = lower value): 0.986
- normalized growth (locus YCL011C, strain gbp2, stronger effect = lower value): 0.989
- normalized growth (locus YCL016C, strain dcc1, stronger effect = lower value): 0.999
- normalized growth (locus YCL029C, strain bik1, stronger effect = lower value): 1.03
- normalized growth (locus YCL061C, strain MRC1, stronger effect = lower value): 0.993
- normalized growth (locus YCL069W, strain vba3, stronger effect = lower value): 0.987
- normalized growth (locus YCR088W, strain abp1, stronger effect = lower value): 0.995
- normalized growth (locus YDL005C, strain med2, stronger effect = lower value): 0.978
- normalized growth (locus YDL035C, strain GPR1, stronger effect = lower value): 0.922
- normalized growth (locus YDL040C, strain nat1, stronger effect = lower value): 0.994
- normalized growth (locus YDL074C, strain BRE1, stronger effect = lower value): 1
- normalized growth (locus YDL101C, strain DUN1, stronger effect = lower value): 1
- normalized growth (locus YDL134C, strain PPH21, stronger effect = lower value): 0.89
- normalized growth (locus YDL185W, strain tfp1, stronger effect = lower value): 1.03
- normalized growth (locus YDL192W, strain arf1, stronger effect = lower value): 1.02
- normalized growth (locus YDR001C, strain nth1, stronger effect = lower value): 0.987
- normalized growth (locus YDR069C, strain doa4, stronger effect = lower value): 1.02
- normalized growth (locus YDR101C, strain arx1, stronger effect = lower value): 1.02
- normalized growth (locus YDR137W, strain rgp1, stronger effect = lower value): 0.936
- normalized growth (locus YDR150W, strain NUM1, stronger effect = lower value): 0.999
- normalized growth (locus YDR159W, strain sac3, stronger effect = lower value): 0.967
- normalized growth (locus YDR162C, strain NBP2, stronger effect = lower value): 0.916
- normalized growth (locus YDR195W, strain ref2): 0.997
- normalized growth (locus YDR297W, strain sur2, stronger effect = lower value): 0.987
- normalized growth (locus YDR318W, strain mcm21, stronger effect = lower value): 1
- normalized growth (locus YDR334W, strain swr1, stronger effect = lower value): 0.986
- normalized growth (locus YDR335W, strain msn5, stronger effect = lower value): 0.995
- normalized growth (locus YDR388W, stronger effect = lower value): 1.02
- normalized growth (locus YDR392W, strain spt3, stronger effect = lower value): 0.844
- normalized growth (locus YDR502C, strain sam2, stronger effect = lower value): 1.02
- normalized growth (locus YEL003W, strain gim4, stronger effect = lower value): 0.986
- normalized growth (locus YEL037C, strain rad23, stronger effect = lower value): 0.987
- normalized growth (locus YEL061C, strain CIN8 (second series), stronger effect = lower value): 0.98
- normalized growth (locus YEL061C, strain CIN8, stronger effect = lower value): 1
- normalized growth (locus YER015W, strain faa2, stronger effect = lower value): 0.992
- normalized growth (locus YER016W, strain bim1, stronger effect = lower value): 1.01
- normalized growth (locus YER110C, stronger effect = lower value): 1.04
- normalized growth (locus YER111C, strain swi4, stronger effect = lower value): 0.969
- normalized growth (locus YER155C, strain BEM2 (second series), stronger effect = lower value): 0.959
- normalized growth (locus YER155C, strain BEM2, stronger effect = lower value): 1.01
- normalized growth (locus YER167W, strain BCK2, stronger effect = lower value): 0.976
- normalized growth (locus YFR010W, strain ubp6, stronger effect = lower value): 0.969
- normalized growth (locus YGL078C, strain dbp3, stronger effect = lower value): 1.02
- normalized growth (locus YGL086W, strain mad1, stronger effect = lower value): 0.984
- normalized growth (locus YGL167C, strain pmr1, stronger effect = lower value): 0.988
- normalized growth (locus YGL173C, strain kem1, stronger effect = lower value): 0.975
- normalized growth (locus YGL227W, strain vid30, stronger effect = lower value): 0.983
- normalized growth (locus YGL240W, strain doc1, stronger effect = lower value): 0.926
- normalized growth (locus YGL248W, strain PDE1, stronger effect = lower value): 0.923
- normalized growth (locus YGL253W, strain hxk2, stronger effect = lower value): 0.973
- normalized growth (locus YGR135W, strain pre9, stronger effect = lower value): 0.99
- normalized growth (locus YGR229C, strain SMI1, stronger effect = lower value): 0.572 (active)
- normalized growth (locus YGR252W, strain gcn5, stronger effect = lower value): 0.87
- normalized growth (locus YHR013C, strain ard1, stronger effect = lower value): 0.975
- normalized growth (locus YHR027C, strain rpn1, stronger effect = lower value): 0.987
- normalized growth (locus YHR030C, strain SLT2, stronger effect = lower value): 0.994
- normalized growth (locus YHR079C, strain IRE1 (second series), stronger effect = lower value): 1.02
- normalized growth (locus YHR094C, strain hxt1, stronger effect = lower value): 1.02
- normalized growth (locus YHR129C, strain ARP1, stronger effect = lower value): 0.994
- normalized growth (locus YHR142W, strain chs7, stronger effect = lower value): 0.996
- normalized growth (locus YHR200W, strain rpn10, stronger effect = lower value): 1.03
- normalized growth (locus YIL066C, strain RNR3, stronger effect = lower value): 0.852 (active)
- normalized growth (locus YIL073C, strain SPO22, stronger effect = lower value): 0.89
- normalized growth (locus YIL125W, strain kgd1, stronger effect = lower value): 1.02
- normalized growth (locus YIR030C, strain dcg1, stronger effect = lower value): 1.04
- normalized growth (locus YJL092W, strain hpr5, stronger effect = lower value): 0.983
- normalized growth (locus YJL095W, strain BCK1 (second series), stronger effect = lower value): 0.996
- normalized growth (locus YJL095W, strain BCK1, stronger effect = lower value): 0.976
- normalized growth (locus YJL115W, strain asf1, stronger effect = lower value): 0.988
- normalized growth (locus YJL129C, strain trk1, stronger effect = lower value): 1.01
- normalized growth (locus YJL134W, strain LCB3, stronger effect = lower value): 1.03
- normalized growth (locus YJL154C, strain vps35, stronger effect = lower value): 0.985
- normalized growth (locus YJL164C, strain tpk1, stronger effect = lower value): 0.975
- normalized growth (locus YJL166W, strain qcr8, stronger effect = lower value): 0.978
- normalized growth (locus YJL168C, strain set2, stronger effect = lower value): 1.02
- normalized growth (locus YJL187C, strain SWE1 (second series), stronger effect = lower value): 0.997
